Assay outcomes from PubChem BioAssay.
Anaer choline gr: choline-fed anaerobic bacterial growth inhibition; Gram-negative bacterium anaerobic choline minimal medium, absorbance growth; stronger effect = lower value; calls only; 55,000 tested, 0.2% active; AID 1963822; call rule not given here
* hit, by the source's call; ! = not confirmed by another sample. The full list was thinned out, with hits kept by preference.

Results for O=C(Nc1ccc2c(c1)CCC2)Nc1ccc2[nH]c(=O)oc2c1 ?
Anaer choline gr: inactive

Results for CCCNC(=O)c1ccc(-c2cc(N3CCCC3)ncn2)cc1 ?
Anaer choline gr: inactive

How did CCc1onc(C)c1C1CCCN1Cc1cn[nH]c1-c1ccc(C)c(C)c1 (configuration not stated) do in these assays?
Anaer choline gr: inactive

What do the screens show for `COc1ccc2c(c1)CCc1c(C(=O)Nc3cc(Cl)ccc3O)noc1-2`?
Anaer choline gr: inactive

What do the screens show for `NC(C/C=C/CC(N)C(=O)O)C(=O)O` (configuration not stated)?
Anaer choline gr: inactive

Results for O=C1CCCN1CCCNc1nc(C2CC2)nc2c1CCC2 ?
Anaer choline gr: inactive

Results for CC/C=C\C/C=C\C/C=C\CCCCCCCCCC(=O)O ?
Anaer choline gr: active

Results for O=C(Nc1ccc2c(c1)OCO2)Nc1cc(NC(=O)c2ccccc2)ccc1N1CCCC1 ?
Anaer choline gr: inactive

What do the screens show for `CCc1ccc(OCc2nc(CCN(C)C(=O)Nc3ccc(C(=O)OC)cc3)no2)cc1`?
Anaer choline gr: active

Results for COc1ccc(-n2ccc(=O)c(-c3nc(-c4cccc(OC)c4OC)no3)n2)cc1 ?
Anaer choline gr: inactive

Results for CCc1ccc(NC(=O)N2CC=C(c3c[nH]c4ccccc34)CC2)cc1 ?
Anaer choline gr: inactive

Results for Cc1nc2ccccc2c(=O)n1-c1ccc(NC(=O)c2cc(Cl)ccc2F)cc1 ?
Anaer choline gr: inactive

How did Cc1nc2scc(C)n2c(=O)c1NC(=O)Cc1ccc(Cl)cc1 do in these assays?
Anaer choline gr: active

How did COc1ccc2[nH]c3c(c2c1)CCN(C(=O)c1ccc(C)cc1)C3c1ccc(F)cc1 (configuration not stated) do in these assays?
Anaer choline gr: inactive

How did CCN1CCN(CCNc2nc(C3CC3)nc3c2CCC3)CC1 do in these assays?
Anaer choline gr: active

How did Cc1cc(N2CCN(C)CC2)nc(N2CCN(S(=O)(=O)c3ccc(Br)cc3)CC2)n1 do in these assays?
Anaer choline gr: inactive

Results for O=C(c1cccn2c(=O)c3c4c(sc3nc12)CCCC4)N1CCc2ccccc2C1 ?
Anaer choline gr: inactive

Results for COc1ccc(C2NCCc3c2[nH]c2ccccc32)cc1O (configuration not stated) ?
Anaer choline gr: inactive

What do the screens show for `Cc1ccc(NC(=O)Cn2cnc3sc4c(c3c2=O)CCC4)cc1Cl`?
Anaer choline gr: inactive

What do the screens show for `COC(=O)c1ccc(C(=O)Nc2sc3c(c2-c2nc4ccccc4s2)CCN(C(C)C)C3)cc1`?
Anaer choline gr: inactive

What do the screens show for `CC(C)Cn1c(=O)c2sccc2n2c(=O)[nH]nc12`?
Anaer choline gr: inactive

What do the screens show for `Cc1cccc(COC(=O)c2nnn(-c3ccc(Br)c(C)c3)c2C)c1`?
Anaer choline gr: inactive

Results for CCN(CC)CCOc1ccc(Cc2ccccc2)cc1 ?
Anaer choline gr: inactive

How did O=S(=O)(c1ccccc1)N1CCCC1c1ccc(Cl)cc1 (configuration not stated) do in these assays?
Anaer choline gr: inactive

Results for O=C(CSc1nnc(-c2cc3ccccc3[nH]2)o1)Nc1ccc2c(c1)OCO2 ?
Anaer choline gr: inactive

How did Cc1ccc2c(c1)OC=CC(C(=O)Nc1ncc(Cc3ccc(F)cc3)s1)=C2 do in these assays?
Anaer choline gr: inactive

How did O=C(Nc1cnc2sc3ccccc3n2c1=O)c1ccccc1Cl do in these assays?
Anaer choline gr: inactive

Results for NC(N)=N/N=C/c1c(Cl)cccc1Cl ?
Anaer choline gr: active!

Results for COC(=O)c1cc(S(=O)(=O)N2CCCC(CN3CCc4ccccc4C3)C2)c[nH]1 (configuration not stated) ?
Anaer choline gr: inactive

Results for CC(C)CN1CCN(S(=O)(=O)c2ccc(-c3nnc(C(C)C)o3)o2)CC1 ?
Anaer choline gr: active

Results for COc1ccc2[nH]c3c(c2c1)CCNC3c1cccc(O)c1 (configuration not stated) ?
Anaer choline gr: inactive

Results for O=C(O)CCC/C=C/C[C@@H]1[C@@H](/C=C/[C@@H](O)COc2cccc(C(F)(F)F)c2)[C@H](O)C[C@@H]1O ?
Anaer choline gr: inactive

How did CC(CCc1ccccc1)NC(=O)CCS(=O)(=O)c1ccc2c(c1)NC(=O)CO2 (configuration not stated) do in these assays?
Anaer choline gr: inactive

Results for O=C1CN(C(=O)CN2c3ccc(F)cc3-c3ccccc3S2(=O)=O)c2ccccc2N1 ?
Anaer choline gr: inactive

How did CCCCC[C@H](O)/C=C/[C@H]1[C@H](O)CC(=O)[C@@H]1CCCCCCC(=O)O do in these assays?
Anaer choline gr: inactive

How did CN1CCCN(c2ccc(NC(=O)c3ccccc3Cl)c(C(=O)O)c2)CC1 do in these assays?
Anaer choline gr: inactive

What do the screens show for `CCCCC[C@H](O)/C=C/[C@H]1[C@H](O)CC(=O)[C@H]1CCCCCCC(=O)O`?
Anaer choline gr: inactive

How did CCCOc1ccc(-c2nn3c(=O)c(NC(=O)c4cccc(C)c4)cnc3o2)cc1 do in these assays?
Anaer choline gr: inactive

How did Cc1cc(C(=O)N2CCCC2c2c(C)noc2C)no1 (configuration not stated) do in these assays?
Anaer choline gr: inactive

How did CC(C)n1cnc(S(=O)(=O)N2CCC(C(=O)N3CCOCC3)CC2)c1 do in these assays?
Anaer choline gr: inactive

How did CCOc1ccccc1NC(=O)N(C)CCc1noc(COc2ccc(Cl)cc2)n1 do in these assays?
Anaer choline gr: inactive

What do the screens show for `CCCCC/C=C\C/C=C\C/C=C\C/C=C\CCCC(=O)O`?
Anaer choline gr: inactive

How did Cc1[nH]c(C)c(S(=O)(=O)N2CCCC(C)C2)c1-c1nnc(C2CCC2)o1 (configuration not stated) do in these assays?
Anaer choline gr: inactive

How did CCCCSc1nnc(-c2ccc(O)cc2)n1-c1ccccc1 do in these assays?
Anaer choline gr: inactive

Results for COC(=O)c1ccccc1NC(=O)Cn1c(=O)c(CNc2ccccc2)cc2ccc(OC)cc21 ?
Anaer choline gr: inactive

How did O=S(=O)(NC1CCCCC1)c1ccc(-c2nnc(C3CCC3)o2)o1 do in these assays?
Anaer choline gr: inactive

What do the screens show for `Cc1cccc(-c2nc3nc(C)cc(N4CCCC4)n3n2)c1`?
Anaer choline gr: inactive

How did CC(C)c1nnc(-c2ccc(S(=O)(=O)NC3CCCC3)o2)o1 do in these assays?
Anaer choline gr: active

Results for Cc1nnc(-c2c(C)[nH]c(C)c2S(=O)(=O)NCCC2=CCCCC2)o1 ?
Anaer choline gr: inactive

Results for CC(C)OC(=O)CCCC=CCC1C(O)CC(O)C1CCC(O)CCc1ccccc1 (configuration not stated) ?
Anaer choline gr: inactive

Results for CN1CCCN(c2ncnc3c2CCC3)CC1 ?
Anaer choline gr: inactive

Results for Cc1ccc(Cl)cc1NS(=O)(=O)c1cc(-c2nc(C(C)(C)C)cs2)cs1 ?
Anaer choline gr: inactive

How did CCN1CCc2nc(NC(=O)c3ccc(S(=O)(=O)N4CCc5ccccc5C4)cc3)sc2C1 do in these assays?
Anaer choline gr: active

How did Cc1cc(-n2c(C)nc3ccccc3c2=O)ccc1NC(=O)CC(C)(C)C do in these assays?
Anaer choline gr: inactive

What do the screens show for `CCOc1ccc(NC(=O)C(CC)Sc2nc3ncccc3[nH]2)cc1` (configuration not stated)?
Anaer choline gr: active

What do the screens show for `Cn1c(=O)n(C)c2cc(N3CCCC3)c(NC(=O)Nc3ccc4c(c3)OCCO4)cc21`?
Anaer choline gr: active

Results for CCCCC[C@H](O)/C=C/[C@H]1[C@H](O)CC(=O)[C@@H]1C/C=C\CCCC(=O)OC ?
Anaer choline gr: inactive

How did CCCCn1c(SCc2nc(-c3ccc(OCC)cc3)no2)nc2cc3c(cc2c1=O)OCO3 do in these assays?
Anaer choline gr: inactive

What do the screens show for `C=CCN(C(=O)C(C)Oc1cc(C(F)(F)F)c2c(C)nn(C)c2n1)c1ccccc1` (configuration not stated)?
Anaer choline gr: inactive
